Records with an inconclusive call do not appear. Activity calls are given as the source filed them.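 Rule for the calls, unless noted: active = inhibition above the screen-wide mean plus 3 SD, about 51%; inactive = the rest.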

Assay [1] in a line: rapamycin-like changes in RPL19A-GFP expression – cell-based, S. cerevisiae, multiplex flow cytometry, primary screen (AID 1862; in the data active = percent of DMSO control GFP below about 86%;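 note: lower values mimic rapamycin by blocking the RPL19A rise seen in DMSO cells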). Conditions: S. cerevisiae RPL19A-GFP strain, flow cytometry fluorescence, 3 h; at 10 µM; stronger effect = lower value. For orientation: A flow cytometer gives signals particle by particle.
A short description of assay [2]: TOR pathway GLN3 branch reporter MEP2-GFP changes – S. cerevisiae, multiplex flow cytometry, primary screen (AID 1867;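 active = GFP response, as percent of the DMSO control, above the screen-wide mean plus 3 SD, about 139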;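 note: median GFP channel fluorescence of barcode-gated MEP2-GFP cells measured by flow cytometry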). The note with it: S. cerevisiae MEP2-GFP strain, 3 h, at 10 µM, stronger effect = higher value, 100% means same as DMSO wells.
A short description of assay [3]: TOR pathway RTG branch CIT2 reporter changes – S. cerevisiae, GFP fusion, multiplex flow cytometry, primary screen (AID 1870;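 active = percent response above a set limit, the screen-wide mean plus 3 SD, cut at about 130% in these data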;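 note: barcoded CIT2-GFP strain pooled with four other GFP strains with rapamycin as positive control; median GFP fluorescence per well over plate mean of DMSO wells so 100% = DMSO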). The note with it: S. cerevisiae CIT2-GFP expression, 3 h, at 10 µM, stronger effect = higher value.
The nature of assay [4]: TOR pathway LAP4-GFP level changes – S. cerevisiae, multiplex flow cytometry, primary screen (AID 1873;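 active = GFP signal, as percent of the solvent control, above the screen mean plus 3 SD, about 149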). Conditions: S. cerevisiae LAP4-GFP expression, 3 h, at 10 µM, stronger effect = higher value.
Assay [5] in a line: yeast AGP1-GFP level changes, GLN3 branch – cell-based, multiplex flow cytometry, S. cerevisiae, primary screen (AID 1887;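 active = GFP signal above the screen-wide mean plus 3 SD, that is over about 124.5% of the solvent control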;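 note: AGP1-GFP fusion strain of S. cerevisiae within a five-strain barcoded multiplex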). The note with it: 3 h, at 10 µM, stronger effect = higher value.
Assay [6] in a line: reduced mouse 2C T cell binding to pMHC/ICAM-1 vesicles – MLPCN validation set, flow cytometry, LFA-1/ICAM-1 modulator project, pilot screen (AID 2523;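 active = response below a set limit, under 55% cells CD8-positive and vesicle-bound, and CD8 cells' 90th-percentile brightness under 279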;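 for vesicle binding response: mean PE anti-B7-1 fluorescence of CD8+ cells relative to row control; 100% = QL9-loaded vesicles with DMSO vehicle in the same plate row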). Conditions: 2C mouse CD8+ T cells, at 7 µM, stronger effect = lower value; double positive events: measured here: CD8+/vesicle+ event percentage.
The target of assay [7] is Integrin beta-1 (Homo sapiens) + Integrin alpha-4 (Homo sapiens) (UniProt P13612+P05556). Nature of the assay: alpha4beta1 integrin LIBS antibody binding reduction – U937 cells, HUTS-21 mAb, flow cytometry, validation set, VLA-4 allosteric modulator project, pilot screen (AID 2674;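 active = inhibition above 50%, about 3 SD of the validation set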;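 note: antibody binding induced by the VLA-4 ligand LDV present at three times its Kd; 0% = LDV ligand with antibody and no compound and 100% = antibody without LDV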). Conditions: HUTS-21 LIBS mAb binding, at 6.7 µM, stronger effect = higher value, binding induced by LDV ligand.

Assay [8] is described as follows: calorie-restriction mimetic ROS inhibitors, yeast – validation compound set, pilot screen (AID 2706;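 active = superoxide response below 65% of plate, a cut near 3 SD across the whole screen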;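 note: yeast exposed to compound for one week at 30 degrees C before staining; 100% = mean of all compound wells on the same plate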). The note with it: S. cerevisiae aging, superoxide DHE fluorescence; at 10 µM; stronger effect = lower value.
Assay [9] deals with Beta-adrenergic receptor kinase 1 (Homo sapiens) (UniProt P25098). Kind of assay: GRK2 binders displacing RNA aptamer, biochemical, validation, human GRK2, bead flow cytometry (AID 488806;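 active = aptamer binding inhibition above 30%, about 3 SD of noise from non-fluorescent compounds; inactive = inhibition at or below 30%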). The note with it: bead-bound GRK2, FAM-aptamer displacement, at 10 µM, stronger effect = higher value.
Assay [10] has as its target Beta-2 adrenergic receptor (Homo sapiens) (UniProt P07550). Nature of the assay: agonist-induced loss of surface beta2AR – cell-based, FAP fluorogen, flow cytometry, validation set, pilot screen (AID 504459;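 active = percent response above 42, roughly 3 SD of non-fluorescent test compounds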;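 note: agonist-driven loss of surface beta2AR via internalization measured by FAP dye flow cytometry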). Conditions: Am2.2-beta2AR cells, at 10 µM, stronger effect = higher value.
The target of assay [11] is AP-2 complex subunit beta (Homo sapiens) (UniProt P63010). Nature of the assay: beta-arrestin/AP2 interaction blockers – biochemical, validation set, GST-AP2 beads, flow cytometry, pilot screen (AID 504541;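 active = inhibition above 54%, about 3 SD of non-fluorescent compounds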;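 note: AP2 carries R879A mutation and is captured from E. coli lysate; bead-bound FITC arrestin peptide fluorescence measuring arrestin peptide binding to AP2; 0% = DMSO wells and 100% = excess unlabeled arrestin peptide control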). The note with it: FITC arrestin peptide, at 10 µM, stronger effect = higher value, AP2 beta2 appendage fragment, R879A mutant.
The nature of assay [12]: cytosolic pH regulators acting via V-ATPase – S. cerevisiae, pHLuorin, HTS validation (AID 504600; in the data active = response above about 15%;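 note: plate controls were DMSO for no effect and reference compound for full effect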). Conditions: V-ATPase proton transport, at 10 µM, stronger effect = higher value.
Assay [13] deals with anti-desmoglein-3 scFv antibody binding to human DSG3. Nature of the assay: blockers of pathogenic pemphigus antibody–desmoglein-3 binding – biochemical, validation compound set, bead-based, flow cytometry, pilot screen (AID 588368;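 active = binding below the plate cutoff, the plate median minus 3 SD, with a reading above zero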;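 note: signal is the median channel fluorescence of bead-bound GFP antibody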). The note with it: Protein G beads, DSG3-Fc, scFv-GFP binding, at 10 µM, stronger effect = lower value.
The nature of assay [14]: Nile Red efflux blockade in pump-expressing yeast – validation compound set, multiplex, phenotypic, pilot screen (AID 588506;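 active = efflux inhibition above 0.42, the validation set average plus 4 SD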;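 note: Nile Red retained in cells so higher fluorescence means more efflux inhibition; 0 = negative control wells and 1 = enniatin B 25 µM full block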). Conditions: S. cerevisiae pump-expressing triplex, Nile Red efflux flow cytometry; at 10 µM; stronger effect = higher value; the pumps come from Candida albicans.
For assay [15], the target named is ATP-binding cassette sub-family B member 6 (Homo sapiens) (UniProt Q9NP58). Nature of the assay: blockers of ABCB6-driven porphyrin uptake – K562-ABCB6 cells, flow cytometry, validation set, pilot screen (AID 588550).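 Note: 0% = DMSO wells and 100% = benzethonium chloride 70 µM positive control.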 The note with it: K562-ABCB6 porphyrin accumulation, 1 h, at 10 µM, stronger effect = higher value.
Assay [16] can be described thus: AML differentiation inducers, ER-HoxA9 marrow cells – cell-based, GFP/MAC1 double positive, flow cytometry, validation set, primary screen (AID 588685;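 active = differentiation response of at least 50%, scaled between solvent and reference control, from cells with both markers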;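 note: compound exposure lasts four days before antibody staining and flow analysis; 0% = DMSO wells and 100% = 5 µM fulvestrant positive control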). Conditions: stronger effect = higher value, normalized: vehicle 0, fulvestrant 100.

Sequence of ATP-binding cassette sub-family B member 6 (Homo sapiens) (Q9NP58 whole entry, looked up): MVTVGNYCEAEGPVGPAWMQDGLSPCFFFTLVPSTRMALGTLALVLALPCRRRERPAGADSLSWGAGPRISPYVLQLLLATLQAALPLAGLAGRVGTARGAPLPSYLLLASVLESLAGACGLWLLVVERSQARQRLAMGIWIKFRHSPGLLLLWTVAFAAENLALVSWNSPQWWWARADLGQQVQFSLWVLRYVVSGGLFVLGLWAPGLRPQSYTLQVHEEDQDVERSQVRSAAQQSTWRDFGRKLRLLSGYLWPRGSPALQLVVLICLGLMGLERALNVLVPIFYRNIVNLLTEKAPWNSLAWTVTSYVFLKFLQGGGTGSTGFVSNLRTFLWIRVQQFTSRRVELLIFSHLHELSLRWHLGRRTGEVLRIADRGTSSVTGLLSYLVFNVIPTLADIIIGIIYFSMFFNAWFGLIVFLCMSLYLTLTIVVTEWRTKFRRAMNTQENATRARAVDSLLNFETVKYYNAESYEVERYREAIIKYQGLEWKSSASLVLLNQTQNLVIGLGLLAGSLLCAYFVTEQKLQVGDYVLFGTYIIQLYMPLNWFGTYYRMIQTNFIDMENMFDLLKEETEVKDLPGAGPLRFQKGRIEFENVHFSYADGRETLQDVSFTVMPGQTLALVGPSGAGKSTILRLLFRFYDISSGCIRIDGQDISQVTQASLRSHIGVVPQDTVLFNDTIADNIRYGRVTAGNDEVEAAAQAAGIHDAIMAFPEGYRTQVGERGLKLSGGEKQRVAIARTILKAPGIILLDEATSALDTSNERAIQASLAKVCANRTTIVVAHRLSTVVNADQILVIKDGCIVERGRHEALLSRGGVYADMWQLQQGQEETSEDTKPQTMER
Sequence of Beta-adrenergic receptor kinase 1 (Homo sapiens) (P25098 whole entry, looked up): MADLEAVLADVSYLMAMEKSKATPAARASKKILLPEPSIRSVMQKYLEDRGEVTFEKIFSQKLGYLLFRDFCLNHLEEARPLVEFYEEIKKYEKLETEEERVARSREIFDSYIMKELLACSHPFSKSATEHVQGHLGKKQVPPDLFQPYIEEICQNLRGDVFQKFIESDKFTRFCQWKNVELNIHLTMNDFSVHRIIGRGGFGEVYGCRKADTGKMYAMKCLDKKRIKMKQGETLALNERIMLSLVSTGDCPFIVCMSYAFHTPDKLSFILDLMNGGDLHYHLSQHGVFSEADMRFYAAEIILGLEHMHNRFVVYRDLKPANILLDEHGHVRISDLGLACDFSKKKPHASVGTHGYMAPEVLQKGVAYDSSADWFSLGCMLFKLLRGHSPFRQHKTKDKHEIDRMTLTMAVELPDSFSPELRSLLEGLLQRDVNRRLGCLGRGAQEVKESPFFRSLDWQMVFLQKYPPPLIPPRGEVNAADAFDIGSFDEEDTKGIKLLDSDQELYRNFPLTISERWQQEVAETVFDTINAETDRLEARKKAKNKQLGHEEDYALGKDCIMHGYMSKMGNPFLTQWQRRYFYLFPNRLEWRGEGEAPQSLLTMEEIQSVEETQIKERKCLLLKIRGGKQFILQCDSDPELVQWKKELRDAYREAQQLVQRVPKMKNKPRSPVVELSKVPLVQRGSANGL
Sequence of Beta-2 adrenergic receptor (Homo sapiens) (P07550 whole entry, looked up): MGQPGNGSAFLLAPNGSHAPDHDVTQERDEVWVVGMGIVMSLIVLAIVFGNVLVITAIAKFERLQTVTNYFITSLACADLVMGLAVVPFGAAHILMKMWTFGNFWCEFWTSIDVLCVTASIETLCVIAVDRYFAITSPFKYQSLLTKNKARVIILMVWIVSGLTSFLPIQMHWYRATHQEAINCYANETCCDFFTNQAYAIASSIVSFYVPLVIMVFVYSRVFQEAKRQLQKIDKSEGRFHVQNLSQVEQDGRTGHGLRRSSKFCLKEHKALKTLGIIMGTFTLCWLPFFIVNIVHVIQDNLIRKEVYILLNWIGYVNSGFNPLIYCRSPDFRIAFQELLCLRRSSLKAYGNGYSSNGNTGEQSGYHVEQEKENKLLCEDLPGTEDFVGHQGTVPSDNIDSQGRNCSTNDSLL
Sequence of Integrin beta-1 (Homo sapiens) + Integrin alpha-4 (Homo sapiens) (P05556 whole entry, looked up): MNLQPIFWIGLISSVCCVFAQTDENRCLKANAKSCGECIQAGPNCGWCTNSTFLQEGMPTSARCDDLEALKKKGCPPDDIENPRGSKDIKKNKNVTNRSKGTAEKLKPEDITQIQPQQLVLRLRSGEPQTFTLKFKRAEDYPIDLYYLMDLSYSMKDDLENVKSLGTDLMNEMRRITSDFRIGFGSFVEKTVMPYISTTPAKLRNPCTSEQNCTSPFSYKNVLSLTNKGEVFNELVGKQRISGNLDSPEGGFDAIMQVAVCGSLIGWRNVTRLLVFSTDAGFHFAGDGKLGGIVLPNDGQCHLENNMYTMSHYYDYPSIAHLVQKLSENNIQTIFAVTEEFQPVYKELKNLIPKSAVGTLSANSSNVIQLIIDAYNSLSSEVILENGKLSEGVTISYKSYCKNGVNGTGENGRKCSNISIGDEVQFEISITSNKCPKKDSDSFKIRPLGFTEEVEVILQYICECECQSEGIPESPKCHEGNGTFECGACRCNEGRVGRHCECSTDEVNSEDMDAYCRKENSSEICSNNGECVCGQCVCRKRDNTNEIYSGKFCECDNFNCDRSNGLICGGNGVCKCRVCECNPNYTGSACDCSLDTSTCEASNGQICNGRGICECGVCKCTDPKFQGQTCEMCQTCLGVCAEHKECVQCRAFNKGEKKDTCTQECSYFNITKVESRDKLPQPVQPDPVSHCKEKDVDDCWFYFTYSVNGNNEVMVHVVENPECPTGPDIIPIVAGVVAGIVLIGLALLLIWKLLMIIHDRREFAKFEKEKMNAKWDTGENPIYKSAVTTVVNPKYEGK
Sequence of Integrin beta-1 (Homo sapiens) + Integrin alpha-4 (Homo sapiens) (P13612 whole entry, looked up): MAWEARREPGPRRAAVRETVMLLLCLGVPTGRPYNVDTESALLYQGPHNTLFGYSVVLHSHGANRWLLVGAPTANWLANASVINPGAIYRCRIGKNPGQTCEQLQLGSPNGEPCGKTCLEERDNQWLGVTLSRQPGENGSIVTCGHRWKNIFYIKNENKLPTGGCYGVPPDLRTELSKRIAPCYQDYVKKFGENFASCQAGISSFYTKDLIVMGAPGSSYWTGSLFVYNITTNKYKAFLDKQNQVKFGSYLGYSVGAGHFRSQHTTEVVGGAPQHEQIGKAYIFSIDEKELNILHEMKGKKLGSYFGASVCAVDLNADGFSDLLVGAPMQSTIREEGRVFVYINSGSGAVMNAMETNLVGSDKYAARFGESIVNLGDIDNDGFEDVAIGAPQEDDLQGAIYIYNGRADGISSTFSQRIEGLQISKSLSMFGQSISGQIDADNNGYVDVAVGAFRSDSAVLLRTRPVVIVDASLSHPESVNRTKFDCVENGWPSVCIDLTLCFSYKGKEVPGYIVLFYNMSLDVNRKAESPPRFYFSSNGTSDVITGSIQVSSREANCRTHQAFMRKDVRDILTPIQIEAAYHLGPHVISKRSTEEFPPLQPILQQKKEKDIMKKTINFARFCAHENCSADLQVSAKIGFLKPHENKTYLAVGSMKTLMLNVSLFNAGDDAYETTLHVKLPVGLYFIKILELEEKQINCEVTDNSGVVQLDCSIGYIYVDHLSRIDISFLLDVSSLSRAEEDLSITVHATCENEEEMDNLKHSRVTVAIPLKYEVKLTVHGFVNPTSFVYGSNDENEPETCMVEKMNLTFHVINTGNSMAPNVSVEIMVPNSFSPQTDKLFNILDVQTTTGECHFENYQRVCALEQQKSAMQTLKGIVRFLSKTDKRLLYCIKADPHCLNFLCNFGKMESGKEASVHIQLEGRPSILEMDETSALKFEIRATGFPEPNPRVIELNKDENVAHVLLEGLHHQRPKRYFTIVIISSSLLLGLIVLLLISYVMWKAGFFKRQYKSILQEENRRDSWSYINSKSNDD
Sequence of AP-2 complex subunit beta (Homo sapiens) (P63010 whole entry, looked up, the tested form may be a part, one chain of several): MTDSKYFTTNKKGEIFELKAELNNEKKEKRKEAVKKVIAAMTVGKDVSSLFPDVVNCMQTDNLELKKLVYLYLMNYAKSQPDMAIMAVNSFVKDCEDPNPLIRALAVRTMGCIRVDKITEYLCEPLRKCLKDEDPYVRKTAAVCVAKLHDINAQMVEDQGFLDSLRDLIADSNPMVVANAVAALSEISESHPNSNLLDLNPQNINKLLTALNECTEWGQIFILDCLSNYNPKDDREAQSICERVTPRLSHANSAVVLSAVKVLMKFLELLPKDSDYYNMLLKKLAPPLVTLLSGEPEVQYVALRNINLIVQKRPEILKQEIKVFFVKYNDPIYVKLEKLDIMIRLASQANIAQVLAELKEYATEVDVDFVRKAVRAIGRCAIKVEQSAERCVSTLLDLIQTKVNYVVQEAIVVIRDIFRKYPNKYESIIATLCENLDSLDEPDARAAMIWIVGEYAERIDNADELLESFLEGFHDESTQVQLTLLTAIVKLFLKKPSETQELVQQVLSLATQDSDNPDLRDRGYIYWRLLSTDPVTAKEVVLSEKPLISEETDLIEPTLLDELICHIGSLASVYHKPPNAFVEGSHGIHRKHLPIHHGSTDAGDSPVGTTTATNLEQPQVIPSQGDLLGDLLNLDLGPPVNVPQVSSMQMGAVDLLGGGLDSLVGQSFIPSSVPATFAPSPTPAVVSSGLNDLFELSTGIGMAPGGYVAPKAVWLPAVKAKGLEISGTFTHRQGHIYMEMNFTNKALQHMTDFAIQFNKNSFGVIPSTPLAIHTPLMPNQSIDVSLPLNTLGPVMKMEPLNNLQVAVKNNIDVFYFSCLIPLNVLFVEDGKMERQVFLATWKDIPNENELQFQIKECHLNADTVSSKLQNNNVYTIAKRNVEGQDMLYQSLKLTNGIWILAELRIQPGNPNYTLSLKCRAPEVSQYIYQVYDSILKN

On to `COc1ccc2nc(S(=O)Cc3ncc(C)c(OC)c3C)[nH]c2c1` (stereo not given), for which, in [1], the percent of DMSO control GFP is 107% (inactive). Besides, the GFP response vs DMSO in assay [2] is 105% (inactive); in assay [4], 95.9% (inactive). Besides, the percent response of DMSO control in [3] is 99.7% (inactive). In assay [5], the GFP response, % of DMSO is 97.1% (inactive). The molecule further showed a double positive events in [6] of 60.4%. In assay [6], the vesicle binding response was 131% (inactive). In addition, the inhibition was -13.2% (inactive) in assay [7], -8.15% (inactive) in [11] and -7% (inactive) in assay [15]. Further, the superoxide response (% of plate) in assay [8] was 84.9% (inactive). Also, the aptamer binding inhibition in assay [9] was 2% (inactive). Besides, the response in [10] is 24.8% (inactive); in assay [12], 0.81% (inactive). The binding (% of control) in [13] was 104% (inactive). Moreover, the efflux inhibition (fraction of control) in assay [14] is -0.16 (inactive). The differentiation response in assay [16] was 52.5% (active).
Turning to `O=C(NCCC(c1ccccc1)c1ccco1)c1cccs1` (stereo not given), the percent of DMSO control GFP in [1] was 97.6% (inactive). The GFP response vs DMSO in assay [2] is 105% (inactive); in assay [4] it was 127% (inactive). The percent response of DMSO control in assay [3] was 91% (inactive). Besides, the GFP response, % of DMSO in [5] is 96.5% (inactive). In [6], this molecule showed a double positive events of 57.6%. Also, the vesicle binding response in [6] was 230% (inactive). Further, the inhibition in assay [7] was -5.89% (inactive); in assay [11] it was -6.88% (inactive); in [15], 11% (inactive). Also, the superoxide response (% of plate) in assay [8] is 105% (inactive). Moreover, in assay [9], the aptamer binding inhibition was 0% (inactive). For the same molecule, the values for the response in assay [10] and in [12] were -13.3% (inactive) and 2.49% (inactive), respectively. In addition, in [13], the binding (% of control) was 99.7% (inactive). The efflux inhibition (fraction of control) in assay [14] is -0.21 (inactive). For the same molecule, the differentiation response in assay [16] was -5.6% (inactive).
Consider `CN1CCN(C2=Nc3ccccc3Oc3ccc(Cl)cc32)CC1`, for which, in [1], the percent of DMSO control GFP is 101% (inactive). For the same molecule, the GFP response vs DMSO in assay [2] is 115% (inactive); in assay [4], 79.8% (inactive). In addition, the percent response of DMSO control in assay [3] is 111% (inactive). In addition, the GFP response, % of DMSO in [5] is 100% (inactive). In addition, in assay [6], the double positive events worked out at 61.6%. Moreover, in assay [6], the vesicle binding response is 223% (inactive). The inhibition in assay [7] is 4.52% (inactive); in [11] it was -13.5% (inactive); in assay [15], 14% (inactive). Also, the superoxide response (% of plate) in assay [8] is 112% (inactive). The aptamer binding inhibition in assay [9] is -9% (inactive). Further, the response is -6.79% (inactive) in assay [10] and 0.86% (inactive) in assay [12]. The binding (% of control) in assay [13] is 109% (inactive). The efflux inhibition (fraction of control) in assay [14] is 0.19 (inactive). The differentiation response in [16] was -0.82% (inactive).
Consider `CC(=O)N1CCN2C(=O)C1CCCC(=O)c1cc(C(C)C)ccc12` (stereo not given), for which the percent of DMSO control GFP in assay [1] is 99.5% (inactive). In addition, the GFP response vs DMSO in assay [2] was 90.8% (inactive); in assay [4] it was 82.8% (inactive). For the same molecule, the percent response of DMSO control in assay [3] was 103% (inactive). Also, the GFP response, % of DMSO in assay [5] is 91.2% (inactive). The double positive events in assay [6] stood at 55.3%. Further, the vesicle binding response in [6] was 234% (inactive). In addition, the inhibition in assay [7] is -4.52% (inactive); in assay [11], -5.05% (inactive); in assay [15], 9% (inactive). In addition, in assay [8], the superoxide response (% of plate) was 94.5% (inactive). For the same molecule, the aptamer binding inhibition in assay [9] is 6% (inactive). The response in assay [10] is 0.52% (inactive); in assay [12], 0.04% (inactive). For the same molecule, the binding (% of control) in [13] is 103% (inactive). In addition, the efflux inhibition (fraction of control) in [14] was -0.24 (inactive). Also, the differentiation response in assay [16] is 20% (inactive).
Turning to `CC(C)=CCCC1=CCC2C(=O)NNC(=O)C2C1` (stereo not given), in assay [1], the percent of DMSO control GFP was 98.8% (inactive). Moreover, the GFP response vs DMSO was 101% (inactive) in assay [2] and 99.9% (inactive) in assay [4]. Besides, the percent response of DMSO control in [3] was 110% (inactive). In [5], the GFP response, % of DMSO is 99.5% (inactive). In assay [6], the double positive events was found to be 50.6%. Moreover, in assay [6], the vesicle binding response was 61.5% (active). In addition, the results for the inhibition in [7], in assay [11] and in assay [15] were -3.16% (inactive), -0.62% (inactive) and 4% (inactive), respectively. For the same molecule, in [8], the superoxide response (% of plate) is 104% (inactive). For the same molecule, in assay [9], the aptamer binding inhibition is 3% (inactive). For the same molecule, the response in assay [10] was -19.2% (inactive); in [12], 51.2% (active). For the same molecule, the binding (% of control) in assay [13] was 103% (inactive). In assay [14], the efflux inhibition (fraction of control) is -0.1 (inactive). The differentiation response in assay [16] was -10.4% (inactive).

What is called inhibition is the drop in the measured response relative to a control, in per cent.
